PI4K2A block – qHTS for small molecular inhibitors of PI4K2A; 0.13% of 420,000 active; activity change, negative = inhibition, % at 76.9 µM; Phosphatidylinositol 4-kinase type 2-alpha (Homo sapiens), Q9BTU6; purified PI4K2A, ADP-Glo luminescence, 1 h; stronger effect = lower value; AID 1346378, 2018; in the data active = activity change below about -50%; inconclusive = mostly about -30% to -49%;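 note: -100% = wells without enzyme as full effect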
Target sequence (Q9BTU6 whole entry, looked up): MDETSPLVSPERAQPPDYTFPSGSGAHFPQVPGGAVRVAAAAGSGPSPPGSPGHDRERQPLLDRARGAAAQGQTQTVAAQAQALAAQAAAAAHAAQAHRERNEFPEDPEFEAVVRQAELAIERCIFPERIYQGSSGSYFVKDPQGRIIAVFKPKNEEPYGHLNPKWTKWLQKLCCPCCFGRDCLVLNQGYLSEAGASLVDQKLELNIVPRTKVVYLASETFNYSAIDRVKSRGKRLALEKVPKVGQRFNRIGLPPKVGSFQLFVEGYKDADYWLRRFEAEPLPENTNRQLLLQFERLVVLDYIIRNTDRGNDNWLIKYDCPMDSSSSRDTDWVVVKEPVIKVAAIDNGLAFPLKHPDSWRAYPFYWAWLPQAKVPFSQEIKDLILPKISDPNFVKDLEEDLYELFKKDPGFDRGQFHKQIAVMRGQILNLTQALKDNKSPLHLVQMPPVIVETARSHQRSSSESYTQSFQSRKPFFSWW
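In this quantitative HTS, ADP production by PI4K2A was quantified luminescently after 1 h at ambient temperature; 100 microM adenosine served as plate-quality control.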
KB-V1 cytotox – qHTS assay for MDR1-selective chemotherapeutics: Primary screen using the drug-selected MDR subline cells KB-V1; AID 1347076, 2019; Potency, µM (doses to about 46.1 µM), hits mostly cytotoxic; 3.4% of 400,000 active; KB-V1 MDR cells viability, CellTiter-Glo, 72 h; note: potency is the fitted concentration of half-maximal effect; nearly all actives have a fitted effect of over 60% in size
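KB-V1, DMEM (no phenol red) + 10% FBS; cpd pin-transferred, titration series; 72 h, 37 degrees C; CellTiter-Glo, luminescence. Data normalized, curve-fit.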
Giardia kill – Small Molecules that selectively kill Giardia lamblia: qHTS | AID 540267, 2011 | Giardia lamblia trophozoite viability | activity change, % at 7.66 µM, hits read low | 0.15% of 340,000 active; in the data active = activity change below about -80%; inconclusive = between about -30% and that limit;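 note: parasites exposed to compound for two days anaerobically before the ATP read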
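Viability, read as ATP luminescence: trophozoites at 100 cells/well, compound added, 48 hrs anaerobic at 37 deg C, then 15-30 min room-temperature development before reading.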
KB-3-1 tox – qHTS assay for MDR1-selective chemotherapeutics: Primary screen using the parental adenocarcinoma cell KB-3-1; AID 1347075, 2019; 1.4% of 400,000 active; Potency, µM (series often up to 46.1 µM), most hits filed as cytotoxic; KB-3-1 viability, CellTiter-Glo ATP luminescence, 72 h; note: potency is the fitted concentration of half-maximal effect; nearly all actives have a fitted effect of over 60% in size
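KB-3-1 parental drug-naive adenocarcinoma cells in DMEM/10% FBS, incubated 72 h at 37 C with pin-transferred compounds across a concentration series. Viability by CellTiter-Glo luminescence; concentration-response curves fitted after normalization.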
Nrf2 block – Nrf2 qHTS screen for inhibitors; Potency, µM (highest dose often 46 µM), inactives show at the highest dose activity change, negative = inhibition, usual class: inhibitors; A549 ARE-Fluc reporter, luciferase luminescence, 18-24 h; 2.1% of 360,000 active; AID 504444, 2011; note: potency is the fitted concentration of half-maximal effect; nearly all actives have a fitted effect of over 60% in size
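A549 ARE_Fluc cells (5000/well, 5% FBS OPTI-MEM) pre-incubated 2 h, then treated with compounds 18-24 h at 37C/5% CO2 in concentration-response. CellTiter-Fluor viability read first; BugLite luciferase luminescence after 15 min at room temperature gives Nrf2 activity.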
A549 viability – Nrf2 qHTS screen for inhibitors: counterscreen for cytotoxicity | Potency, µM (series often up to 46 µM), without a hit: at the top dose activity change, negative = cytotoxicity, actives largely listed as inhibitors | 0.16% of 390,000 active | AID 504648, 2011 | A549 ARE-Fluc cells, CellTiter-Fluor viability, 18-24 h; note: potency is the fitted concentration of half-maximal effect
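A549 ARE_Fluc cells in 5% FBS OPTI-MEM were exposed to compounds in concentration-response for 18-24 h at 37 deg C. Viability was read by CellTiter-Fluor fluorescence (Ex 405/Em 525) after 30 min, before the luciferase read.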
* hit, by the source's call; i = inactive; ? = inconclusive; nt = not tested or not shown. Rows were chosen to be rich in hits. Some 5.7% of all compounds tested hit in one or more screens of this group. Unless noted, calls come from the whole dose curve; as a rule, active = well fitted curve in the direction sought with a large enough effect; inconclusive = small, poorly fitted or top-dose-only effect, or another doubt; inactive = no such curve, though single readings can be large; an effect the other way counts as inactive or inconclusive. Unless noted, % is set by controls: 0 for no effect and ±100 for the full control effect.

SMILES	PI4K2A block	KB-V1 cytotox	Giardia kill	KB-3-1 tox	Nrf2 block	A549 viability
O=C1OCC2=C1C(c1ccc(F)cc1)Sc1ccccc1N2 (stereo not drawn)	-1	?	24	i	-27%	-16%
Cc1cc(/C=C2\C=Cc3ccccc32)cc(C)c1N	nt	i	nt	i	nt	nt
Cc1nn(C)c(Oc2cccc(Cl)c2)c1C(=O)Nc1ccc(F)cc1F	-3	18µM*	3	i	-12%	-4%
Cc1nn(Cc2ccccc2)c(Cl)c1/C=N/NC(=O)CNc1cccc(C(F)(F)F)c1	4	9.2µM*	-4	i	?	0%
COc1ccc(CCNc2nc(-c3ccncc3)cs2)cc1OC	2	?	6	i	-30%	7%
CN(CCCOC(=O)c1cc2ccccc2o1)C1CN(Cc2cn(Cc3ccccc3Cl)nn2)S(=O)(=O)C1 (stereo not drawn)	-4	nt	nt	nt	nt	nt
Cc1ccc(NC(=O)/C(=C/c2cccc([N+](=O)[O-])c2)NC(=O)C2CCCCC2)c(C)c1	0	i	4	i	9.2µM*	-20%
Cc1nn(-c2ccccc2)c(Cl)c1C(=O)OC(C)C(=O)Nc1ccc2c(c1)OCO2 (stereo not drawn)	10	i	-6	i	-8%	-1%
Cc1cccc(C)c1OCc1cc(C(=O)NC2CCC2)no1	-1	i	0	i	-2%	1%
COc1ccc(-c2cn3cccnc3n2)cc1NC(=O)COc1ccccc1	-10	nt	nt	nt	nt	4%
CCOC(=O)C1=C(C)NC2=C(C(=O)CC(c3cccs3)C2)C1c1cccs1 (stereo not drawn)	-13	15µM*	-2	5.8µM*	?	?
CCOc1ccc(-c2nonc2NC(=O)c2oc3cc(Br)ccc3c2C)cc1	-2	?	nt	3.7µM*	7%	-1%
CCc1nc2ccccc2c(C(=O)OCC(=O)Nc2cccc(S(=O)(=O)NC3=NCCCCC3)c2)c1C	3	i	1	?	16µM*	-25%
Cc1ccc(Nc2nc(-c3c(C)nc4ncccn34)cs2)cc1	5	0.33µM*	-26	0.0058µM*	-13%	-15%
c1ccc(-c2noc(-c3cccnc3)n2)cc1	-9	i	-1	i	?	0%
Cc1cccc(NC(=O)/C=C/c2ccc(Cl)cc2)n1	2	16µM*	?	i	-5%	6%
CN(C)[C@H]1CCN(c2ccc3c(c2)O[C@@H]2CCN(C2)S3(=O)=O)C1	-8	nt	nt	nt	nt	nt
CCOC(=O)C1(CCOc2ccccc2)CCN(Cc2cccc3nonc23)CC1	3	i	0	i	21µM*	-11%
O=S(=O)(c1ccc(Cl)cc1)N1CCN(C(=S)Nc2ccccc2F)CC1	1	i	-1	i	6%	8%
CN(C(=O)CSc1nc2ccccc2n1CC(=O)N(C)c1ccc(F)cc1)c1ccccc1	1	i	nt	i	nt	-2%
CCCCN1CC(COCc2ccccc2)Oc2cccc(Oc3ccc(OC)cc3)c2S1(=O)=O (stereo not drawn)	1	i	-25	i	-18%	2%
C=CCN1[C@@H](Cc2ccccc2)COc2cccc(F)c2S1(=O)=O	1	nt	nt	nt	nt	nt
Cn1c(=O)oc2cc(S(=O)(=O)NCCC(=O)NCCc3ccc(Cl)cc3)ccc21	1	i	-10	16µM*	-19%	17%
O=S(=O)(/C(=C\c1ccc(C(F)(F)F)cc1)c1nc2ccccc2[nH]1)c1ccccc1	-16	?	-7	2.6µM*	16µM*	?
COc1ccccc1OCC(=O)NCC1CCCCC1	2	21µM*	-7	i	1%	0%
SMILES	PI4K2A block	KB-V1 cytotox	Giardia kill	KB-3-1 tox	Nrf2 block	A549 viability
Cc1cccc(-c2nc3c4ccccc4nc(N4CCN(c5ccccc5F)CC4)n3n2)c1	-1	nt	nt	nt	?	2%
COc1cc(OC)c(NS(=O)(=O)c2c(C(=O)N3CCC(C)CC3)c(C)n(C)c2C)cc1Cl	2	nt	nt	nt	nt	-14%
Cc1ccc(NC(=O)C2CCCN(c3nnc(-n4cccc4)s3)C2)cc1C (stereo not drawn)	-3	nt	nt	nt	nt	nt
Cc1c(CC(=O)N2CCN(C(=O)C3COc4ccccc4O3)CC2)c(=O)oc2cc(O)c(Cl)cc12 (stereo not drawn)	2	?	9	i	23µM*	1%
Cc1cc(NC(=O)CSc2nnc(COc3cccc(C)c3C)n2Cc2ccco2)no1	0	i	9	i	nt	1%
CC(CC(=O)NC(C)c1ccc2c(c1)OCCO2)c1ccccc1 (stereo not drawn)	1	26µM*	-18	i	1%	-3%
O=C(NCCN1C(=O)S/C(=C\c2cccc(Cl)c2Cl)C1=O)C1=COCCO1	4	15µM*	-18	21µM*	8%	-4%
O=C(CCn1nnc(-c2cccs2)n1)NCc1ccco1	3	nt	nt	nt	nt	nt
Nc1c(C(=O)NCc2ccc(Cl)cc2)sc2nc3c(c(C(F)(F)F)c12)CCC3	0	15µM*	19	i	?	2%
NC(=O)Cn1c(=O)n(-c2ccccc2)c(=O)c2oc3ccccc3c21	1	i	8	i	-11%	-9%
Cc1oc2c(c1C(=O)c1ccc(Cl)cc1)C(=O)C(=O)c1ccccc1-2	-9	16µM*	9	?	-4%	0%
CCc1ccccc1NC(=O)Nc1cnccn1	5	i	-3	i	-25%	8%
COc1ccc(-c2cc(C(F)(F)F)nc(SCC(=O)NCc3cccs3)n2)cc1	3	18µM*	-1	i	?	-19%
COc1ccc(F)cc1S(=O)(=O)NCC(c1ccco1)S(=O)(=O)c1cccs1 (stereo not drawn)	10	nt	nt	nt	nt	-6%
COC(=O)C1=C(C(=O)OC)[C@@H]2N(Cc3ccccc3)c3ccccc3[C@@]23C[C@@H](C(=O)OC)N(C(=O)c2ccc(Br)cc2)C3=N1	0	?	-8	?	16µM*	-24%
CCCCCCC(=O)NNC(=O)c1c(O)c2ccccc2n(CC)c1=O	-1	?	22	i	-7%	5%
CCc1cc(C(=O)OC)c(NC(=O)c2cc(Br)cs2)s1	-3	16µM*	4	i	nt	7%
Cc1cc(OCc2cc(C(=O)N3CCN(C)C(=O)[C@@H]3C)no2)cc(C)c1Cl	9	i	-3	i	21µM*	-10%
CCn1c(=NC(=O)c2ccc3c(c2)OCCO3)sc2c(C)ccc(OC)c21	2	nt	nt	nt	nt	15%

Screens from PubChem BioAssay.
